PubChem BioAssay (NCI)
“And” between values parts separate entries of the source, which are not always exact repeats. Equal values may be shown once. Compounds without any hit were thinned out: in the full panel of roughly 79,000, 15% have a hit. Where a structure was tested more than once in an assay, its records may differ in their call. The source made the active and inactive calls. No stated cut-off is given here; in the data, active means growth inhibition above about 70%; inactive means the rest.

Legend:
[1] = NCI Yeast Anticancer Drug Screen. Data for the rad52 strain (AID 147);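 further: 0% = growth of vehicle-treated control cultures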; settings: S. cerevisiae rad52 mutant growth inhibition, stronger effect = higher value
How it was run: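 Vehicle-treated cultures served as the reference for growth inhibition of compound-exposed yeast bearing a DNA repair mutation.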

[2] = NCI Yeast Anticancer Drug Screen. Data for the wt1 strain (AID 149);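 further: 0% = growth of vehicle-treated wt1 cultures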; settings: S. cerevisiae wt1 strain (SPY 50644) growth inhibition, stronger effect = higher value
How it was run: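 Readout: yeast growth inhibition, normalised to vehicle controls, in the wt1 strain exposed to test compounds.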

[3] = NCI Yeast Anticancer Drug Screen. Data for the rad50EPP+ strain (AID 151);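 further: 0% = growth of vehicle-treated control cultures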; settings: S. cerevisiae rad50 mutant strain, stronger effect = higher value
How it was run: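 In this screen, rad50EPP+ yeast were exposed to compounds. Growth inhibition was scored against vehicle-treated controls.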

[4] = NCI Yeast Anticancer Drug Screen. Data for the rad50 strain (AID 155);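 further: 0% = growth of vehicle-only cultures of the same strain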; settings: S. cerevisiae rad50 strain growth inhibition, stronger effect = higher value
How it was run: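 Compounds were tested on a yeast strain with an engineered DNA damage repair alteration; the reported value is growth inhibition normalised to vehicle treatment.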

[5] = NCI Yeast Anticancer Drug Screen. Data for the mec2-1 strain (AID 157); settings: S. cerevisiae mec2-1 strain, stronger effect = higher value
How it was run: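 Vehicle-treated cultures served as reference for growth inhibition of compound-exposed mec2-1 yeast.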

[6] = NCI Yeast Anticancer Drug Screen. Data for the rad14 strain (AID 159);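 further: 0% = growth of vehicle-treated control cultures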; settings: S. cerevisiae rad14 strain growth inhibition, stronger effect = higher value
How it was run: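 Compound-treated yeast with a defined DNA-repair lesion; growth inhibition normalised to vehicle-treated cultures.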

[7] = NCI Yeast Anticancer Drug Screen. Data for the sgs1 mgt1 strain (AID 161);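 further: 0% = growth of cultures given vehicle only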; settings: S. cerevisiae sgs1 mgt1 strain, stronger effect = higher value
How it was run: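 Test agents were incubated with a DNA-repair-mutant yeast strain. Growth was then read and compared against vehicle-treated controls.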

[8] = NCI Yeast Anticancer Drug Screen. Data for the CLN2oe strain (AID 163);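 further: 0% = growth of vehicle-only control cultures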; settings: S. cerevisiae CLN2oe strain, stronger effect = higher value
How it was run: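 Inhibition relative to vehicle-treated yeast is reported. Cells: strain with genetic alteration in cell-cycle control, grown with compound.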

[9] = NCI Yeast Anticancer Drug Screen. Data for the cln2 rad14 strain (AID 165);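 further: 0% = growth equal to vehicle treated cultures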; settings: S. cerevisiae cln2 rad14 strain, stronger effect = higher value
How it was run: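 Each compound was tested on cln2 rad14 yeast. Inhibition of growth was calculated against vehicle-exposed controls.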

[10] = NCI Yeast Anticancer Drug Screen. Data for the bub3 strain (AID 167); settings: S. cerevisiae bub3 mutant strain, stronger effect = higher value
How it was run: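 Growth of a checkpoint-deficient yeast mutant is measured after compound exposure. Values represent inhibition relative to vehicle.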

[11] = NCI Yeast Anticancer Drug Screen. Data for the wt2 strain (AID 169);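 further: 0% = growth of vehicle-treated yeast cultures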; settings: S. cerevisiae wt2 strain growth inhibition, stronger effect = higher value
How it was run: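 Inhibition of yeast growth was determined after compound treatment, normalised to controls receiving only vehicle.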

[12] = NCI Yeast Anticancer Drug Screen. Data for the mlh1 strain (AID 171);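 further: 0% = growth of vehicle-treated control cultures of the same strain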; settings: S. cerevisiae mlh1 strain growth inhibition, stronger effect = higher value
How it was run: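 Vehicle-normalised growth inhibition of a repair- or checkpoint-altered yeast strain following compound treatment.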

[13] = NCI Yeast Anticancer Drug Screen. Data for the sgs1 strain (AID 173);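 further: 0% = growth of vehicle-only control cultures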; settings: S. cerevisiae sgs1 mutant, stronger effect = higher value
How it was run: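 Screen format: yeast with repair or checkpoint alterations, compound exposure, growth read relative to vehicle.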

[14] = NCI Yeast Anticancer Drug Screen. Data for the mlh1 rad18 strain (AID 175); settings: S. cerevisiae mlh1 rad18 strain growth inhibition, stronger effect = higher value
How it was run: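 Vehicle-treated cultures served as the reference for growth inhibition in a yeast strain carrying DNA damage repair alterations exposed to each compound.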

[15] = NCI Yeast Anticancer Drug Screen. Data for the rad18 strain (AID 177); settings: S. cerevisiae rad18 mutant growth inhibition, stronger effect = higher value
How it was run: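 Test articles were incubated with altered yeast defective in DNA damage repair. Results are given as inhibition of growth versus vehicle.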

[16] = NCI Yeast Anticancer Drug Screen. Data for the mgt1 strain (AID 153); settings: S. cerevisiae mgt1 mutant growth inhibition, stronger effect = higher value
How it was run: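 mgt1 strain exposed; growth vs vehicle control recorded as inhibition.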

[17] = at 5.0 µM (retest, dose inferred, filed as 0.5)
[18] = at 50.0 µM (retest, dose inferred, filed as 5.0)

Measured: growth inhibition

CCCCCCCCCCCCCCCCP(=O)(O)OP(=O)(O)OCC1OC(n2ccc(N)nc2=O)C(O)C1O (stereo not drawn)
inactive: [1]; at 1.2 µM 3% | [1]; at 3.7 µM 3% | [1]; at 11.0 µM 4% | [1]; at 33.0 µM 3% | [1]; at 100.0 µM 5% | [2]; at 1.2 µM 3% | [2]; at 3.7 µM 4% | [2]; at 11.0 µM 6% | [2]; at 33.0 µM 3% | [2]; at 100.0 µM 3% | [3]; at 1.2 µM 0% | [3]; at 3.7 µM -5% | [3]; at 11.0 µM -6% | [3]; at 33.0 µM -2% | [3]; at 100.0 µM 18% | [4]; at 1.2 µM 2% | [4]; at 3.7 µM 1% | [4]; [17] -13% | [4]; at 11.0 µM 2% | [4]; at 33.0 µM 0% | [4]; [18] 10% | [4]; at 100.0 µM 3% | [5]; at 1.2 µM -3% | [5]; at 3.7 µM -3% | [5]; [17] -9% | [5]; at 11.0 µM -4% | [5]; at 33.0 µM -5% | [5]; [18] -13% | [5]; at 100.0 µM -3% | [6]; at 1.2 µM -2% | [6]; at 3.7 µM -1% | [6]; at 11.0 µM -1% | [6]; at 33.0 µM -1% | [6]; at 100.0 µM 1% | [7]; [17] -2% | [7]; [18] 46% | [8]; at 1.2 µM -3% | [8]; at 3.7 µM -7% | [8]; at 11.0 µM -6% | [8]; at 33.0 µM -17% | [8]; at 100.0 µM -17% | [9]; [17] 0% | [9]; [18] 6% | [9]; at 50.0 µM 59.9% and -13.4% | [10]; at 1.2 µM -1% | [10]; at 3.7 µM -2% | [10]; [17] 14% | [10]; at 11.0 µM -4% | [10]; at 33.0 µM -10% | [10]; [18] -19% | [10]; at 100.0 µM -19% | [11]; at 1.2 µM 1% | [11]; at 3.7 µM 0% | [11]; at 11.0 µM 1% | [11]; at 33.0 µM 1% | [11]; at 100.0 µM 1% | [12]; at 1.2 µM 0% | [12]; at 3.7 µM 0% | [12]; at 11.0 µM 1% | [12]; at 33.0 µM -4% | [12]; at 100.0 µM 1% | [13]; at 1.2 µM 0% | [13]; at 3.7 µM 0% | [13]; at 11.0 µM -3% | [13]; at 33.0 µM 1% | [13]; at 100.0 µM 21% | [14]; [17] -19% | [14]; [18] 26% | [15]; at 1.2 µM -1% | [15]; at 3.7 µM -2% | [15]; at 11.0 µM 3% | [15]; at 33.0 µM 0% | [15]; at 100.0 µM 11%
74% (active) and -35.4% (inactive): [14]; at 50.0 µM
76% (active) and -16.8% (inactive): [10]; at 50.0 µM
80.7% (active) and -3.1% (inactive): [5]; at 50.0 µM
73.3% (active) and 8.3% (inactive): [4]; at 50.0 µM
88.3% (active) and 3.75% (inactive): [7]; at 50.0 µM

CCOP(=O)(CC(C)P(=O)(OCC)OCC)OCC.C[CH2][Sn]([Cl])([Cl])[CH2]C (stereo not drawn)
active: [1]; at 33.0 µM 79% | [1]; at 100.0 µM 94% | [2]; at 33.0 µM 76% | [2]; at 100.0 µM 93% | [16]; at 100.0 µM 95% | [4]; at 33.0 µM 71% | [4]; at 50.0 µM 82.7% | [4]; at 100.0 µM 92% | [5]; at 50.0 µM 85.4%
inactive: [1]; at 1.2 µM -4% | [1]; at 3.7 µM -1% | [1]; at 11.0 µM 19% | [2]; at 1.2 µM 0% | [2]; at 3.7 µM 3% | [2]; at 11.0 µM 12% | [16]; at 1.2 µM -3% | [16]; at 3.7 µM -1% | [16]; at 11.0 µM 4% | [16]; at 33.0 µM 67% | [4]; at 1.2 µM -7% | [4]; at 3.7 µM -15% | [4]; [17] 16% | [4]; at 11.0 µM -2% | [4]; [18] 14% | [5]; at 1.2 µM 1% | [5]; at 3.7 µM 4% | [5]; [17] 1% | [5]; at 11.0 µM 14% | [5]; at 33.0 µM 69% | [5]; [18] 18%
